Several values for one entry are separate records, joined by “and”; a condition that tells them apart may be missing. Identical values can stand only once. Unmarked numbers belong to inactive results. Activity calls are given as the source filed them. Calls follow the shape of the dose curve; as a rule, active = well fitted activation curve with a large enough effect; inconclusive = small, poorly fitted or top-dose-only effect; inactive = flat fitted curve, though single readings scatter.
Biological target: Peroxisome proliferator-activated receptor alpha (Homo sapiens) (UniProt Q07869)
Sequence (Q07869 whole entry, looked up): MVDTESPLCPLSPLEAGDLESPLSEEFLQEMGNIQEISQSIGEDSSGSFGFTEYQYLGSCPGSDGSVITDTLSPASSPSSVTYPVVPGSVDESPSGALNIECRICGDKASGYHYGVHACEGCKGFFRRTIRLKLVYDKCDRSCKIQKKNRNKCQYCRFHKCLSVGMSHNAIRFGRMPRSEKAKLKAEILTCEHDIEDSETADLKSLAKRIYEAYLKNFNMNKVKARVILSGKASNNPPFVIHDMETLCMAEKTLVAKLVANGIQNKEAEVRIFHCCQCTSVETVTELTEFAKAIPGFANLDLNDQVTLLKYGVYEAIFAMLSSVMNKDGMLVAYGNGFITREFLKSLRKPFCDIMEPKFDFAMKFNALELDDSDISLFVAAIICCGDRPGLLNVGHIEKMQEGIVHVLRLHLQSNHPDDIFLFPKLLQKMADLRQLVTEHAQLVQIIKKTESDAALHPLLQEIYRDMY
Assay: qHTS assay for small molecule agonists of the peroxisome proliferator-activated receptor alpha (PPARalpha) signaling pathway (AID 651778); as to max response: % of control where 0% means no effect
Settings: PathHunter PPARalpha complementation, chemiluminescence, 6 h; max response: stronger effect = higher value
Text: National Center for Advancing Translational Sciences [NCATS]
NIH Chemical Genomics Center [NCGC]
U.S. Environmental Protection Agency [EPA]
National Institutes of Environmental Health Sciences [NIEHS]
National Toxicology Program [NTP]
The Peroxisome proliferator-activated receptors (PPARs) are lipid-activated transcription factors of the nuclear receptor superfamily with three distinct subtypes (alpha, garmma and beta/delta). All these subtypes heterodimerize with retinoid X receptor and have different physiological functions. PPARalpha is highly expressed in tissues with high rates of mitochondrial fatty acid oxidation, such as liver, heart, muscle, kidney and cells of the arterial wall. PPARalpha is a major regulator of lipid metabolism and energy homeostasis.
A cell based assay was used to identify activators of PPARalpha. The assay detects binding of a ligand to PPARalpha leading to its activation, translocation and complementation thus forming a functional enzyme capable of hydrolyzing the substrate molecule and generating chemiluminescent signal.
2,000 cells in 6 uL/well were dispensed into white wall/solid bottom 1536-well plates using a Multidrop Combi (Thermo Scientific) dispenser. After incubation 37 C and 5% CO2 overnight, 23 nL compound or DMSO only were transferred by a pin tool. The plates were incubated for 6 hr at 37 C and 5% CO2. 3 ul PathHunter detection reagent (Discoverx) was then added to each well and following 60 min incubation at room temperature, chemiluminescence was quantified on a ViewLux CCD-based plate reader.
Potency is read from the fitted curve at half-maximal effect.

Row | SMILES | max response | Potency
1 | CC(C)Cc1ccc(C(C)C(=O)O)cc1 (stereo unspecified) | -0.128% | –
2 | CN(Cc1cnc2nc(N)nc(N)c2n1)c1ccc(C(=O)N[C@@H](CCC(=O)O)C(=O)O)cc1 | -3.74% | –
3 | O=c1[nH]cc(F)c(=O)[nH]1 | -2.48% | –
4 | Cc1ccc(-c2cc(C(F)(F)F)nn2-c2ccc(S(N)(=O)=O)cc2)cc1 | 3.54% | –
5 | O=C(Nc1ccc([N+](=O)[O-])cc1Cl)c1cc(Cl)ccc1O | -1.62% | –
6 | COc1ccc2c(c1)c(CC(=O)O)c(C)n2C(=O)c1ccc(Cl)cc1 | 11.2% and 10.8% | –
7 | CC(C)(Oc1ccc(C2CC2(Cl)Cl)cc1)C(=O)O (stereo unspecified) | – | 14.1 µM (active)
8 | Cn1c(=O)c2c(ncn2C)n(C)c1=O | -7.69% and -2.94% | –
9 | NCCS(=O)(=O)O | 5.59% | –
10 | CC(COc1ccccc1)N(CCCl)Cc1ccccc1 (stereo unspecified) | -4.85% and -2.28% | –
11 | Nc1ccn([C@H]2CC[C@@H](CO)O2)c(=O)n1 | -1.99% and 0.814% | –
12 | O=C(CCCN1CCC(O)(c2ccc(Cl)cc2)CC1)c1ccc(F)cc1 | -1.35% | –
13 | Nc1c2c(nc3ccccc13)CCCC2 | -6.35% | –
14 | Cc1cn([C@H]2C[C@H](N=[N+]=[N-])[C@@H](CO)O2)c(=O)[nH]c1=O | 0.0124% and -0.27% | –
15 | Clc1ccc(C(c2ccccc2Cl)C(Cl)Cl)cc1 (stereo unspecified) | 18.7% | –
16 | CC#C[C@]1(O)CC[C@H]2[C@@H]3CCC4=CC(=O)CCC4=C3[C@@H](c3ccc(N(C)C)cc3)C[C@@]21C | -3.32% | –

Row | SMILES | max response | Potency
17 | N[C@@H](Cc1c[nH]c2ccc(O)cc12)C(=O)O | -1.51% | –
18 | CCC1(c2ccccc2)C(=O)NCNC1=O | -5.03% and -3.26% | –
19 | O=C(c1ccc(OCCN2CCCCC2)cc1)c1c(-c2ccc(O)cc2)sc2cc(O)ccc12 | -6.34% | –
20 | NS(=O)(=O)c1cc2c(cc1Cl)NCNS2(=O)=O | -0.533% and -1.17% | –
21 | CCOC(=O)C(C)(C)Oc1ccc(Cl)cc1 | 5.39% | –
22 | CN(C)CCOC(c1ccccc1)c1ccccc1 | -3.61% | –
23 | O=c1c(-c2ccc(O)cc2)coc2cc(O)cc(O)c12 | -1.44% and -0.484% | –
24 | Cc1cn([C@H]2C=C[C@@H](CO)O2)c(=O)[nH]c1=O | 1.44% and 1.55% and -0.234% | –
25 | COc1cc2c(c(OC)c1OC)-c1ccc(OC)c(=O)cc1[C@@H](NC(C)=O)CC2 | -2.35% and 0.0679% and 8.6% | –
26 | Cn1c(=O)c2[nH]cnc2n(C)c1=O | -1.61% | –
27 | CC(C)NCC(O)c1ccc(O)c(O)c1 (stereo unspecified) | -1.03% and -0.0809% | –
28 | Cn1cnc2c1c(=O)[nH]c(=O)n2C | -2.11% | –
29 | CC(C)C(=O)Nc1ccc([N+](=O)[O-])c(C(F)(F)F)c1 | -5.17% and -3.96% | –
30 | COc1ccc2[nH]cc(CCNC(C)=O)c2c1 | -3.03% and -8.27% and 0.529% | –
31 | C[C@](N)(Cc1ccc(O)c(O)c1)C(=O)O | -1.06% | –

Reference: PubChem BioAssay (NCATS)
